From PubChem BioAssay AID1159580 (chemical genetic matrix, 2015)
The whole screen tested about 5,500 compounds, of which about 2,000 (36%) were called active. Inconclusive results (about 18%) are left out. No stated cut-off is given here; in the data, active means normalized growth mostly below about 0.91 (no sharp cut-off); inconclusive means no clear call, values can overlap the other calls; inactive means mostly above about 0.92. Some of the results follow.

Assay: chemical genetic growth profiling, strain panel (AID 1159580);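 further: tested at 20 µM; growth read once vehicle control cultures reached saturation at 30 °C; 1 = growth at the plate median or of vehicle wells; lower values mean less growth of the strain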
Conditions: growth OD

Measured: normalized growth

O=c1c(-c2ccc3c(c2)OCO3)coc2cc(O)ccc12
inactive: S. cerevisiae deletion strains, locus YJR043C, strain POL32, active compounds read low 1 | S. cerevisiae deletion strains, locus YJR075W, strain HOC1, active compounds read low 1.02 | S. cerevisiae deletion strains, locus YKL009W, strain mrt4, active compounds read low 0.963 | S. cerevisiae deletion strains, locus YKL068W, active compounds read low 0.994 | S. cerevisiae deletion strains, locus YKL085W, strain MDH1 (second series), active compounds read low 0.995 | S. cerevisiae deletion strains, locus YKL085W, strain MDH1, active compounds read low 0.995 | S. cerevisiae deletion strains, locus YKL160W, strain elf1, active compounds read low 0.983 | S. cerevisiae deletion strains, locus YKL190W, strain CNB1, active compounds read low 1 | S. cerevisiae deletion strains, locus YKR001C, strain vps1, active compounds read low 0.969 | S. cerevisiae deletion strains, locus YKR026C, strain gcn3, active compounds read low 0.98 | S. cerevisiae deletion strains, locus YKR091W, strain srl3, active compounds read low 0.998 | S. cerevisiae deletion strains, locus YLL001W, strain dnm1, active compounds read low 0.977 | S. cerevisiae deletion strains, locus YLL026W, active compounds read low 0.989 | S. cerevisiae deletion strains, locus YLL041C, strain sdh2, active compounds read low 0.995 | S. cerevisiae deletion strains, locus YLR027C, strain aat2, active compounds read low 0.987 | S. cerevisiae deletion strains, locus YLR039C, strain RIC1, active compounds read low 0.969 | S. cerevisiae deletion strains, locus YLR058C, strain SHM2, active compounds read low 0.994 | S. cerevisiae deletion strains, locus YLR102C, strain apc9, active compounds read low 0.987 | S. cerevisiae deletion strains, locus YLR221C, strain rsa3, active compounds read low 0.994 | S. cerevisiae deletion strains, locus YLR258W, strain gsy2, active compounds read low 0.981 | S. cerevisiae deletion strains, locus YLR262C, strain YPT6 (second series), active compounds read low 0.957 | S. cerevisiae deletion strains, locus YLR262C, strain YPT6, active compounds read low 0.994 | S. cerevisiae deletion strains, locus YLR268W, strain sec22, active compounds read low 0.981 | S. cerevisiae deletion strains, locus YLR320W, strain mms22, active compounds read low 0.957 | S. cerevisiae deletion strains, locus YLR330W, strain CHS5, active compounds read low 1 | S. cerevisiae deletion strains, locus YLR342W, strain FKS1 (second series), active compounds read low 0.981 | S. cerevisiae deletion strains, locus YLR342W, strain FKS1, active compounds read low 0.98 | S. cerevisiae deletion strains, locus YLR357W, strain rsc2, active compounds read low 0.965 | S. cerevisiae deletion strains, locus YLR370C, strain arc18, active compounds read low 1 | S. cerevisiae deletion strains, locus YLR371W, strain rom2, active compounds read low 0.981 | S. cerevisiae deletion strains, locus YLR384C, strain iki3, active compounds read low 0.971 | S. cerevisiae deletion strains, locus YLR418C, strain cdc73, active compounds read low 0.984 | S. cerevisiae deletion strains, locus YML016C, strain PPZ1, active compounds read low 0.985 | S. cerevisiae deletion strains, locus YML032C, strain rad52, active compounds read low 0.969 | S. cerevisiae deletion strains, locus YML120C, strain ndi1, active compounds read low 0.995 | S. cerevisiae deletion strains, locus YML124C, strain tub3, active compounds read low 0.976 | S. cerevisiae deletion strains, locus YMR058W, strain fet3, active compounds read low 1 | S. cerevisiae deletion strains, locus YMR078C, strain ctf18, active compounds read low 0.967 | S. cerevisiae deletion strains, locus YMR125W, strain sto1, active compounds read low 0.986 | S. cerevisiae deletion strains, locus YMR129W, active compounds read low 0.997 | S. cerevisiae deletion strains, locus YMR205C, strain PFK2, active compounds read low 0.978 | S. cerevisiae deletion strains, locus YMR223W, strain ubp8, active compounds read low 0.976 | S. cerevisiae deletion strains, locus YMR231W, strain pep5, active compounds read low 1 | S. cerevisiae deletion strains, locus YMR263W, strain SAP30, active compounds read low 1.01 | S. cerevisiae deletion strains, locus YMR307W, strain GAS1, active compounds read low 0.974 | S. cerevisiae deletion strains, locus YNL067W, strain RPL9B, active compounds read low 1.03 | S. cerevisiae deletion strains, locus YNL071W, strain lat1, active compounds read low 0.996 | S. cerevisiae deletion strains, locus YNL128W, strain TEP1, active compounds read low 1.02 | S. cerevisiae deletion strains, locus YNL153C, strain GIM3, active compounds read low 1.01 | S. cerevisiae deletion strains, locus YNL209W, strain ssb2, active compounds read low 0.987 | S. cerevisiae deletion strains, locus YNL233W, strain BNI4, active compounds read low 0.997 | S. cerevisiae deletion strains, locus YNL248C, strain rpa49, active compounds read low 0.987 | S. cerevisiae deletion strains, locus YNL250W, strain rad50, active compounds read low 0.989 | S. cerevisiae deletion strains, locus YNL271C, strain bni1, active compounds read low 0.992 | S. cerevisiae deletion strains, locus YNL298W, strain CLA4, active compounds read low 0.981 | S. cerevisiae deletion strains, locus YNL307C, strain MCK1, active compounds read low 0.948 | S. cerevisiae deletion strains, locus YNL322C, strain KRE1 (second series), active compounds read low 0.992 | S. cerevisiae deletion strains, locus YNL322C, strain KRE1, active compounds read low 0.999 | S. cerevisiae deletion strains, locus YNR049C, strain mso1, active compounds read low 0.996 | S. cerevisiae deletion strains, locus YNR052C, strain pop2, active compounds read low 0.975 | S. cerevisiae deletion strains, locus YOL006C, strain TOP1, active compounds read low 1.01 | S. cerevisiae deletion strains, locus YOL012C, strain htz1 1.06 | S. cerevisiae deletion strains, locus YOL147C, strain pex11, active compounds read low 0.976 | S. cerevisiae deletion strains, locus YOR001W, strain rrp6, active compounds read low 0.991 | S. cerevisiae deletion strains, locus YOR061W, strain CKA2, active compounds read low 0.981 | S. cerevisiae deletion strains, locus YOR069W, strain VPS5, active compounds read low 0.991 | S. cerevisiae deletion strains, locus YOR070C, strain gyp1, active compounds read low 0.99 | S. cerevisiae deletion strains, locus YOR080W, strain dia2, active compounds read low 0.981 | S. cerevisiae deletion strains, locus YOR083W, strain WHI5, active compounds read low 1 | S. cerevisiae deletion strains, locus YOR106W, strain vam3, active compounds read low 0.986 | S. cerevisiae deletion strains, locus YOR136W, strain idh2, active compounds read low 0.985 | S. cerevisiae deletion strains, locus YOR144C, strain elg1, active compounds read low 0.98 | S. cerevisiae deletion strains, locus YOR184W, strain ser1, active compounds read low 0.994 | S. cerevisiae deletion strains, locus YOR265W, strain rbl2, active compounds read low 0.991 | S. cerevisiae deletion strains, locus YOR270C, strain vph1, active compounds read low 1.02 | S. cerevisiae deletion strains, locus YOR290C, strain snf2, active compounds read low 0.958 | S. cerevisiae deletion strains, locus YOR316C, strain cot1, active compounds read low 0.976 | S. cerevisiae deletion strains, locus YPL051W, strain arl3, active compounds read low 0.99 | S. cerevisiae deletion strains, locus YPL055C, strain LGE1, active compounds read low 1.03 | S. cerevisiae deletion strains, locus YPL078C, strain atp4, active compounds read low 0.995 | S. cerevisiae deletion strains, locus YPL106C, strain sse1, active compounds read low 0.97 | S. cerevisiae deletion strains, locus YPL240C, strain hsp82, active compounds read low 0.988 | S. cerevisiae deletion strains, locus YPL241C, strain CIN2, active compounds read low 0.999 | S. cerevisiae deletion strains, locus YPR119W, strain clb2, active compounds read low 0.985 | S. cerevisiae deletion strains, locus YPR141C, strain kar3, active compounds read low 0.986 | S. cerevisiae deletion strains, locus YPR163C, strain tif3, active compounds read low 0.978 | S. cerevisiae deletion strains, locus YPR167C, strain met16, active compounds read low 0.982 | S. cerevisiae deletion strains, strain wtn01, active compounds read low 0.983 | S. cerevisiae strains, strain wild type, active compounds read low 0.995
